This excerpt belongs to a sample that is enriched for hits.
LmPK inh: qHTS Assay for Inhibitors of Leishmania Mexicana Pyruvate Kinase (LmPK); Q27686; purified LmPK, Kinase-Glo ATP luminescence, 1 h; Potency, µM (highest dose often 57.5 µM), inactives show at the top dose activity change, negative = inhibition, usual class: inhibitors; 290,000 compounds, 0.37% hits; AID 1721, 2009; active means well fitted curve in the direction sought with a large enough effect; inconclusive means small, poorly fitted or top-dose-only effect, or another doubt; inactive means no such curve, though single readings can be large; an effect the other way counts as inactive or inconclusive; further: potency means the concentration at half of the fitted maximal effect; on the % scale 0 is the no-effect control and ±100 the full control effect
Target sequence (Q27686 whole entry, looked up): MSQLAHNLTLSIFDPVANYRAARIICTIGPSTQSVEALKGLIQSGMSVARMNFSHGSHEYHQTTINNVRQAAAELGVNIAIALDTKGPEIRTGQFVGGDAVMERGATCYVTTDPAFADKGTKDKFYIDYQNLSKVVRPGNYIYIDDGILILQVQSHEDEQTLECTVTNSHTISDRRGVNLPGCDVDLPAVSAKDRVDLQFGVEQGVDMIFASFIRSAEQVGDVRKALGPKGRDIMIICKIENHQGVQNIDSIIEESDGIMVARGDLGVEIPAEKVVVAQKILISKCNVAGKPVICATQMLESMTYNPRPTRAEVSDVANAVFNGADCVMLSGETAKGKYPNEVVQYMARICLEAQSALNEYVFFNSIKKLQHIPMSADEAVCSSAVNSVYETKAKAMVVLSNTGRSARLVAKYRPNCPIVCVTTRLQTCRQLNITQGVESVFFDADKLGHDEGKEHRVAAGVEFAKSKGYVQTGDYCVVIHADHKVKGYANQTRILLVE
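0.1 nM LmPK, 0.5 mM PEP, 0.1 mM ADP; 50 mM imidazole pH 7.2, 7 mM MgCl2, 50 mM KCl; 1 h RT. Kinase-Glo luminescence readout, normalized to no-enzyme (full inhibition) and uninhibited wells.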
TbPYK inhibitor: qHTS of Trypanosoma Brucei Inhibitors. pyruvate kinase (Trypanosoma brucei), Q57TT1. TbPYK enzyme, Kinase-Glo Plus ATP luminescence, 45 min. Potency, µM (highest dose often 76.8 µM), for inactives: top-dose activity, negative = inhibition, hits mostly inhibitors. 410,000 compounds, 0.12% hits; active means well fitted curve in the direction sought with a large enough effect; inconclusive means small, poorly fitted or top-dose-only effect, or another doubt; inactive means no such curve, though single readings can be large; an effect the other way counts as inactive or inconclusive; further: potency means the concentration at half of the fitted maximal effect; on the % scale 0 is the no-effect control and ±100 the full control effect; nearly all actives have a fitted effect of over 50% in size
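Luminescent Kinase-Glo Plus end-point after 45 min room-temperature reaction of T. brucei pyruvate kinase started with 130 uM ADP (final). Buffer TEA 50 mM pH 7.2 with KCl, MgCl2, BSA, Tween-20; titration-based qHTS with fitted concentration-effect curves.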
CHX counter: Cycloheximide Counterscreen for Small Molecule Inhibitors of Shiga Toxin; cell reporter, cycloheximide protein synthesis inhibition counterscreen; max response, %; 300,000 compounds, 12% hits; AID 2314, 2010; in the data active means max response mostly above about 13%, no sharp cut-off; inactive means mostly below about 14%; further: read at 38.3 µM for the half of the compounds with a filed dose; 0% is about no effect
NS1 function inh: qHTS Assay for Inhibitors of Influenza NS1 Protein Function | Potency, µM (titrated, usually from 46.1 µM), inactives show at the highest dose activity, positive = more growth | 270,000 compounds, 0.4% hits | AID 2326, 2010; further: potency means the concentration at half of the fitted maximal effect; actives are rising curves; nearly all actives have a fitted effect of over 50% in size
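A cell-based growth assay was used: compounds that relieve NS1-induced slow growth of budding yeast raise OD600. Assay medium was yeast nitrogen base with ammonium sulphate and -URA supplement, pH 6.0, with 2% galactose.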
SARS PLpro yeast: qHTS of Yeast-based Assay for SARS-CoV PLP. S. cerevisiae expressing SARS-CoV PLpro, growth rescue. Potency, µM (titrated, usually from 32.9 µM), for inactives: top-dose activity, positive = growth rescue, hits mostly activators. 330,000 compounds, 0.19% hits; further: potency means the concentration at half of the fitted maximal effect; 0% is about no effect; nearly all actives have a fitted effect of over 55% in size
Shiga toxin inh: A qHTS for Small Molecule Inhibitors of Shiga Toxin | 290,000 compounds, 9.2% hits | inhibition, % at 38.7 µM | Vero cells, Shiga toxin protein synthesis inhibition reporter | AID 2315, 2010; in the data active means inhibition mostly above about 28%, no sharp cut-off; inactive means mostly below about 43%; further: 0% is about no effect
* = called active by the depositor; ? = inconclusive; / = no result shown; [ ] = dose if it differs, or a comment. Unless noted, the call rests on the fitted dose curve.

SMILES	LmPK inh	TbPYK inhibitor	CHX counter	NS1 function inh	SARS PLpro yeast	Shiga toxin inh
Cc1cc(NC(=O)c2ccccc2)sc1C	13µM*	3%	33*	-117%	/	56*
O=C(CCc1ccccc1)NC(=S)Nc1cccc(Br)c1	0%	-2%	0	23%	7%	25
O=C(COC(=O)c1ccc2c(c1)C(=O)N(Cc1ccco1)C2=O)NCC(F)(F)F	0%	-1%	-4	0%	-2%	-8
Cc1ccc(OCC(=O)Nc2nnc(SCc3cc(=O)c4ccccc4[nH]3)s2)cc1C	/	-10%	/	/	/	/
COc1ccc(CNc2nc3c(S(=O)(=O)c4ccccc4)nnn3c3ccc(Cl)cc23)cc1	/	6%	/	/	/	/
O=S1(=O)c2ccccc2Nc2ccccc21	0%	1%	1	2%	0%	-5
CCCn1c(N2CCN(C(=O)Nc3ccc(Cl)cc3)CC2)nc2ccccc21	2%	7%	-2	0%	-1%	12
Cc1nc2cccnc2n1-c1cccc(C(=O)NCCN(C)C)c1	/	1%[15.4 µM]	/	/	/	/
COc1ccc(Cl)cc1S(=O)(=O)N(C)CC(=O)NCc1ccc2c(c1)OCO2	1%	1%	-2	-5%	0%	28
O=C(Nc1ccc(N2CCOCC2)nc1)c1ccc(F)cc1	-4%	-2%	41*	3%	-8%	48*
O=C(O)c1ccc2c(c1)C(=O)N(c1cccc(C(=O)/C=C/c3ccccc3)c1)C2=O	4%	0%	28*	2%	0%	52*
Cc1nn2c(C)c(C(=O)NC(C)(C)C)cnc2c1-c1ccc(F)cc1	/	4%	/	/	/	/
O=C(CCN1C(=O)/C(=C/C=C/c2ccccc2)SC1=S)Nc1cccnc1	0%	10%	47*	17%	14%	86*
O=C(O)c1ccc(-c2ccc(-c3ccccc3)cc2)s1	-2%	/	23*	-17%	-1%	37
Cc1ccc(NC(=O)CC2=NC(=O)C(CC(=O)Nc3ccccc3F)S2)cc1 (configuration not stated)	2%	0%	22*	1%	-1%	90*
O=C(N/N=C/c1ccc2c(c1)OCO2)c1cc(-c2ccco2)nc2ccccc12	/	-3%	/	/	3%	/
O=C(c1cnn(-c2ccccc2)c1)c1ccc2ccccc2c1O	-1%	3%	15*	19%	-1%	39
CC(C)N1C(=O)CC(Nc2ccc(N3CCOCC3)cc2)C1=O (configuration not stated)	-11%	-4%	39*	-2%	-8%	30
CCc1cc(-c2n[nH]c(=S)n2C(C)c2ccccc2)cs1 (configuration not stated)	14µM*	-67%	13	10%	13%	4
CN(Cc1ccccc1Cl)C(=O)C1CCC(=O)N(C2CCCCCC2)C1 (configuration not stated)	-6%	0%	14*	-19%	1%	18
COc1cccc(Nc2nc(-c3sc(C)nc3C)cs2)c1	-1%	0%	42*	-120%	-24%	62*
CCOC(=O)c1ccc(NC(=O)Cn2nnc3ccccc32)cc1	0%	-1%	32*	4%	-4%	92*
Cc1nc2c(-c3ccc(F)cc3)cnn2c2c1CCC2	2%	0%	38*	/	1%	53*
O=C(O)c1ccc(CNS(=O)(=O)c2ccc3ccccc3c2)cc1	-1%	0%	30	-9%	2%	55*
CCOC(=O)C(NC(=O)c1ccccc1)(OCc1ccccc1)C(F)(F)F (configuration not stated)	-2%	1%	-2	6%	6%	-3
SMILES	LmPK inh	TbPYK inhibitor	CHX counter	NS1 function inh	SARS PLpro yeast	Shiga toxin inh
O=[N+]([O-])c1cccc(C2=NC(c3ccccc3)CO2)c1 (configuration not stated)	3%	-2%	23*	5%	-5%	81*
Cc1ccc2nc(SCC3CCCCO3)[nH]c2c1 (configuration not stated)	-2%	-4%	30*	-2%	0%	44*
COc1ccc2nc(/C(C#N)=C\c3ccc(Oc4ccc([N+](=O)[O-])cn4)cc3)[nH]c2c1	-4%	-6%	-6	?	7%	-5
Cc1ccc(C(=O)N2CCCC(Nc3ccc(F)c(F)c3)C2)cn1 (configuration not stated)	-9%	0%	1	6%	0%	-7
CCn1nnc(NC(=O)c2ccc([N+](=O)[O-])o2)n1	4%	3%	19	/	-1%	6
Cc1cc(C(=O)CSc2nc3ccccc3[nH]2)c(C)n1Cc1ccco1	-1%	-1%	84*	3%	1%	78*

Screening results from PubChem BioAssay.
